# This is a sample that favours compounds with a hit; in the whole collection about 4.3% have one here.
# Giardia kill – Giardia lamblia killing; Giardia lamblia trophozoite viability; activity change, % at 7.66 µM, hits read low; 0.15% of 340,000 active; AID 540267; in the data active = activity change below about -80%; inconclusive = between about -30% and that limit;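 also: parasites exposed to compound for two days anaerobically before the ATP read; % is scaled to controls: 0 for no effect and ±100 for the full control effect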
#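 Luminescence from cellular ATP indicates surviving trophozoites (100 cells/well) following 48 hrs anaerobic compound treatment at 37 deg C; signal develops 15-30 min at room temperature.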
# SW480 rerep – inducers of DNA re-replication in SW480 colon cancer cells. SW480 DNA re-replication, Hoechst DNA content imaging, 48 h. 1.8% of 340,000 active. AID 624297. Potency, µM (titrated, usually from 46.1 µM), inactives show at the top dose re-replication activation, hits mostly activators; also: potency is read from the fitted curve at half-maximal effect; % of control where 0% means no effect; nearly all actives have a fitted effect of over 55% in size
#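 Per well, 250 cells were exposed to pinned compound for 48 hr. Nuclear DNA was visualised with Hoechst (40 min, 37 C) and total object intensity recorded by fluorescence scanning.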
# MCF10A rereplic – DNA re-replication induction in MCF 10a cells | 2.9% of 350,000 active | Potency, µM (doses to about 46.1 µM), without a hit: at the highest dose activity, positive = re-replication, most hits filed as activators | MCF 10A DNA re-replication, Hoechst nuclear intensity, 48 h; also: potency is read from the fitted curve at half-maximal effect; % of control where 0% means no effect; nearly all actives have a fitted effect of over 50% in size
# uPA surface inh – inhibitors of cell surface uPA generation; cell surface uPA generation assay, qHTS; Potency, µM (doses to about 38.3 µM), without a hit: at the top dose activity change, negative = inhibition, hits mostly inhibitors; 0.31% of 330,000 active; active = well fitted inhibition curve with a large enough effect; inconclusive = small, poorly fitted or top-dose-only effect; inactive = no such curve, though single readings can be large or run the other way; tested in mouse RAW 264.7 cells; also: potency is read from the fitted curve at half-maximal effect; % is scaled to controls: 0 for no effect and ±100 for the full control effect; nearly all actives have a fitted effect of over 55% in size
# An asterisk follows results filed as active; ? = inconclusive; / = no result given; [ ] = dose if it differs, or a comment. Unless noted, calls follow the shape of the dose curve; as a rule, active = well fitted activation curve with a large enough effect; inconclusive = small, poorly fitted or top-dose-only effect; inactive = no such curve, though single readings can be large or run the other way.
SMILES,Giardia kill,SW480 rerep,MCF10A rereplic,uPA surface inh
Cc1ccc(Cl)cc1N1CCN(CCCNC(=O)c2nnc(Cc3cccc(Cl)c3)o2)CC1,-23,/,/,/
COc1ccc(/C=C(\C#N)C(=O)OCC(=O)NCc2ccccc2OC)cc1,12,-42%,-1%,21%
COc1ccc(CNC(=O)COC(=O)c2ccccc2OCC(=O)Nc2ccc(SC(F)F)cc2)cc1,0,10µM*,-10%,-2%
CN(C)c1ccc(-c2c(C3C4C=CCCC4(C)C(=O)N3Cc3ccccc3)ccc3ccccc23)cc1 (configuration not stated),15,/,/,/
N=c1n(Cc2ccccc2)c2ccccc2n1CC(O)COc1ccccc1 (configuration not stated),-10,?,26µM*,-8%
CCOc1ccc(CNC(=O)Cn2ccc3cc(S(=O)(=O)N4CCCCCC4)ccc32)cc1,31,-39%,-3%,1µM*
O=[N+]([O-])c1nn(-c2ccc3c(c2)OCCO3)n(O)c1=NC1CCN(Cc2ccccc2)CC1,-82*,7.3µM*,15%,4.5µM*
O=C(/C=C/c1ccccc1)NC(=S)N1CCSCC1,0,-3%,-6%,-2%
CCOC(=O)c1c(-c2ccc(F)cc2)csc1NC(=O)C1CCCO1 (configuration not stated),1,-7%,6%,-3%
C=CC(=O)N1C/C(=C/c2ccc(F)cc2)C(=O)/C(=C\c2ccc(F)cc2)C1,5,1.2µM*,?,-3%
O=C(Nc1cc2c(=O)n(-c3ccc(Oc4ccccc4)cc3)ccc2oc1=O)c1ccccc1,-8,?,5.2µM*,5%
COc1cccc(/C=N/NC(=O)c2ccc(-c3ccccc3)cc2)c1O,3,?,?,-13%
Cc1cc(C)nc(Sc2ncnc(N)c2[N+](=O)[O-])n1,5,?,21µM*,?
O=C(O)CCSSCCC(=O)O,10,0%,-13%,3%
CC1C/C(=N\Nc2ccc(S(N)(=O)=O)cc2[N+](=O)[O-])CC(C)(C)C1 (configuration not stated),-14,10%,21µM*,-12%
Nc1c(S(=O)(=O)c2ccccc2)c2nc3ccccc3nc2n1/N=C/c1cccc(O)c1,-2,7%,0.92µM*,15%
CCOC(=O)C(C)Sc1ccc2nnc(-c3ccc(OCC)cc3)n2n1 (configuration not stated),-8,/,/,/
O=C1N=c2ccc([N+](=O)[O-])cc2=C1c1sc(=O)[nH]c1O,-7,?,?,3%
c1ccc(CNCCNCc2ccccc2)cc1,/,-1%,12%,/
O=C(NCC(=O)N1CCCC(C(F)(F)F)C1)c1ccc2ccccc2c1 (configuration not stated),-5,18µM*,7%,-3%
Cc1cccc(NC(=O)c2cccc(NC(=O)c3ccco3)c2)c1C,-3,-2%,13%,-2%
CCN(Cc1ccc(C#CCCO)cc1)CC1CCCN(CCc2cccc(F)c2)C1 (configuration not stated),5,1%,-1%,-9%
Cc1ccc(S(=O)(=O)Nc2cccc3ncccc23)cc1,-5,11%,6%,-5%
CN1CCN(c2ccc([N+](=O)[O-])cc2C(=O)c2ccc(Br)cc2)CC1,-4,3.7µM*,?,-12%
COc1cc(/C=C/c2ccc3c(Br)cc(Br)c(O)c3n2)ccc1O,10,?,13µM*,21%
SMILES,Giardia kill,SW480 rerep,MCF10A rereplic,uPA surface inh
N[C@H](Cc1ccc(O)c(O)c1)C(=O)O,/,-16%,-6%,/
CC(C)(C)[C@@H]1COC(=O)[C@@H](Cc2ccc(F)cc2)C/C=C\C[C@H](CC(=O)N(CCO)Cc2ccccc2)C(=O)N1,-6,?,51%,-22%
COc1ccccc1NC(=O)N(Cc1ccco1)Cc1cc2ccc(C)c(C)c2[nH]c1=O,4,18µM*,7.3µM*,-15%
CCOc1cc(NC(=O)c2cccs2)c(OCC)cc1NC(=O)CCC(=O)NCC1CCCO1 (configuration not stated),13,6.5µM*,?,6%
COC(=O)c1cc(COc2ccc3ccc(=O)oc3c2)c(C)o1,-9,-4%,2%,1%
CCN(CC)c1ccc(/C=N/NC(=O)C(O)(c2ccccc2)c2ccccc2)o1,/,?,7.3µM*,/
COc1ccc(CC(=O)NNC(=O)c2cc(Cl)ccc2OC)cc1,3,-3%,-2%,4%
O=C(COC(=O)c1ccc(S(=O)(=O)NCc2ccco2)cc1)Nc1ccc(Cl)cn1,-10,-1%,25%,-1%
O=C(COc1ccc(Cl)cc1Cl)N/N=C/c1ccc[nH]1,17,0%,12µM*,?
O=C(Cn1cc([N+](=O)[O-])cn1)Nc1ccccn1,2,35%,-1%,12%
N=NC(=O)c1ccccc1Nc1c(O)[nH]c2ccccc12,?,0%,19%,-9%
COc1ccc(C(=O)NN=C2CCCC2)cc1OC,12,-8%,1%,4%
CCOC(=O)c1cc(-c2ccccc2)nc2nc(N(CC)CC)sc12,-1,?,5.2µM*,0%
Cc1ccc(C(=O)N2CCN(Cc3ccccc3)CC2)cc1S(=O)(=O)N1CCOCC1,-22,-3%,2%,-5%
CC(C)(C)OC(=O)N(CCc1ccccc1)Cc1ccccc1OCc1cccc(NC(=O)C2CCCC2)c1,-22,12%,17%,-17%
COc1cc(-c2noc(C)c2C(=O)NCCCn2ccnc2)cc(OC)c1OC,-9,1%,38%,0%
O=C(Cc1ccc(-c2ccccc2)cc1)NCc1cccnc1,-1,23µM*,12µM*,-8%
Cc1ccc(C(=O)OC(C(=O)Nc2ccc(Cl)cc2C(F)(F)F)c2ccccc2)cc1 (configuration not stated),13,-1%,?,3%
O=C(NN1C(=O)c2ccccc2NC1c1ccc([N+](=O)[O-])o1)c1ccc(Br)cc1 (configuration not stated),?,?,9.2µM*,?
C=CCc1cccc(/C=N/NC(=O)C(=O)Nc2ccc(C)cc2)c1O,17,4%,2%,5%
Cc1ccsc1C1Nc2ccccc2C(=O)N1O (configuration not stated),57,16µM*,1%,-3%
O=C(c1ccccc1)C(CN1CCCCC1)c1ccccc1 (configuration not stated),3,1.5µM*,4.1µM*,-10%

# Screening data deposited in PubChem BioAssay by National Center for Advancing Translational Sciences (NCATS).
